Compound activity deposited in PubChem by several laboratories.
Shown are actives, neighbours in structure and some others; about 1.9% of the full set was active somewhere.
ATG4B inhibitor: inhibitors of human ATG4B cysteine protease; inhibition, % at 8.33 µM; actives 0.51% (n = 340,000); Q9Y4P1; ATG4B cleavage of LC3-PLA2, NBD-HPC fluorescence, 1 h; in the data active = inhibition above about 40%
Target sequence (Q9Y4P1 whole entry, looked up): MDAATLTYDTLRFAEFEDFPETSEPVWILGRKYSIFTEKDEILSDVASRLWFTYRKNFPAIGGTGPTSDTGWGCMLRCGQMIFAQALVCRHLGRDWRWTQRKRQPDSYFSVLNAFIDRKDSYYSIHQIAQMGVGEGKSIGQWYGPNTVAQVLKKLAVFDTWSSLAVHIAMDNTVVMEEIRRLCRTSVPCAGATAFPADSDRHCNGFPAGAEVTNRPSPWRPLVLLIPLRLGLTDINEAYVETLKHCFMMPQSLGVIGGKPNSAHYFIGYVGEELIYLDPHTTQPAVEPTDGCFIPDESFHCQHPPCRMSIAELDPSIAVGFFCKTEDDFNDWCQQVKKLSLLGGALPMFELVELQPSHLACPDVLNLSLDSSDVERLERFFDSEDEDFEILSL
PP5 inh: blocks human protein phosphatase 5 activity. purified PP5c, OMFP substrate fluorescence. inhibition, % at 6.7 µM. actives 0.18% (n = 320,000);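 active = inhibition above the campaign's mean inhibition across all tested compounds plus 3 SD, cut at about 9.5% in these data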;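 note: 0% = DMSO only and 100% = 100 µM cantharidin control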
PP1 counter: blocks human PP1-alpha phosphatase, a PP5 counter-screen. P62136. purified PP1alpha, OMFP fluorescence. inhibition, % at 6.7 µM. actives 0.9% (n = 320,000). AID 2235;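 active = inhibition above the mean inhibition of all tested compounds plus 3 SD, computed separately for each screening campaign, cut at about 15% in these data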
Cardio protect: myocardial damage modulation in H9c2 cells | AID 588492 | protection from H2O2 cell death, % at 20 µM | H9c2 cardiomyocytes, H2O2 injury protection, ATPLite, 2 h | actives 0.63% (n = 360,000);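 active = compounds giving at least 50% protection of heart cells from peroxide-induced death in the single-dose screen, raw or plate-pattern-corrected value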;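 note: 0% = DMSO wells with peroxide and 100% = DMSO wells without peroxide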
ATG4B confirm: confirmation of human ATG4B inhibitors; shares compounds with ATG4B inhibitor; ATG4B protease fluorescent substrate cleavage assay; inhibition, % at 8.33 µM; actives 92% (n = 320); AID 504757; in the data active = inhibition above about 39%
PLA2 ctr: PLA2 (human) inhibition in ATG4B counter-screen. actives 66% (n = 1,600). shares compounds with ATG4B inhibitor. inhibition, % at 8.33 µM. purified PLA2, NBD-C6-HPC fluorescence, 45 min; in the data active = inhibition above about 50%
* = called active by the depositor; · = not tested or not shown.

SMILES	ATG4B inhibitor	PP5 inh	PP1 counter	Cardio protect	PLA2 ctr	others
CC(C)c1ccc(Nc2nc(NCc3ccco3)nc(N3CCOCC3)n2)cc1	41*	6	3	-14	57*
CC(=O)Nc1ccc(C(=O)N/N=C/c2cc(Br)cc(Br)c2O)cc1	-8	1	-3	32	·
CCNc1nc(CSc2ccccc2)nc2sc(C)c(C)c12	45*	0	3	-13	47	ATG4B confirm=61*
COc1cc(/C=C/c2cccc[n+]2C)ccc1OCC(=O)Nc1cccc(Cl)c1	-8	1	4	0	·
NC(=O)CSc1nnc(COc2ccccc2)n1CCc1ccccc1	54*	3	2	6	46
O=C1N[C@H](Cc2ccccc2)COC(=O)[C@H](Cc2ccc(F)cc2)C/C=C\C[C@@H]1CC(=O)N(CCO)Cc1ccccc1	-11	·	·	-2	·
CCN1CCN(c2nc3c(C)cccn3c(=O)c2/C=C(\C#N)S(=O)(=O)c2ccccc2)CC1	50*	3	-1	13	52*
O=c1c2ccccc2nc(SCc2cn3ccsc3n2)n1-c1ccccc1F	66*	3	9	10	72*
Cc1ccnc(N=Cc2c(O)ccc3oc4c(c23)CCCC4)c1	·	6	3	·	·
Cc1ccc2c(C)c(C(=O)NCCN3CCOC3=O)oc2c1C	-2	3	-2	-1	·
CCOc1ccc2nc(SCC(=O)NC3CCCc4ccccc43)sc2c1 (centres undefined)	50*	-7	7	-5	44
Cc1nn2c(COc3ccc(NC(=O)c4ccccc4Cl)cc3)nnc2c2ccccc12	43*	2	5	1	39
N#C/C(=C/c1ccc(-c2ccc(S(N)(=O)=O)cc2)o1)C(=O)Nc1ccccc1	-4	2	-1	23	·
CCOC(=O)c1oc2ccc(Br)cc2c1CSc1nnc(C)s1	64*	2	2	-4	67*
O=C1c2ccccc2C(=O)N1c1nc(-c2cccs2)cs1	59*	2	1	4	64*
O=C(O)c1ccc(C[n+]2c(-c3ccccc3)csc2Nc2ccccc2)cc1	42*	3	3	-5	17	ATG4B confirm=84*
Fc1ccc(CNC(=S)Nc2cccc(Cl)c2)cc1	61*	2	2	-10	67*
Cc1ccc(NC(=O)c2nnn(CC(=O)Nc3ccc4c(c3)OCO4)c2N)cc1C	-1	1	9	-9	·
COc1cc(NC(=S)Nc2cccc(Cl)c2Cl)c(OC)cc1Cl	40*	3	0	-3	60*
Cc1ccc(C(=O)NCCc2nnc3ccc(N4CCCC4)nn23)cc1	7	0	0	5	·
CCN(CC)CCCn1c2c(c(SCC(=O)Nc3cccc(C(C)=O)c3)nc1=O)CCC2	5	0	-5	19	·
CCN1C(=O)c2cccc3c(Cl)ccc(c23)C1=O	-6	3	-6	-3	·
CC1(C)Cc2c(c(N3CCOCC3)nc3sc(-c4ccc(C(=O)O)o4)c(N)c23)CO1	-5	1	4	25	·
Cc1cccc(OCC(=O)Nc2ccccc2-c2ccccc2)c1	45*	3	-3	-7	44	ATG4B confirm=64*
CC(C)C(C)N(Cc1cccc(C(=O)O)c1)C(=O)c1ccc2ccccc2n1 (centres undefined)	4	4	2	0	·
SMILES	ATG4B inhibitor	PP5 inh	PP1 counter	Cardio protect	PLA2 ctr	others
COC(=O)c1cccc(NC(=S)Nc2cccc(Cl)c2Cl)c1	44*	0	-3	-2	48
Cc1ccc(-c2cc(-c3ccccc3C)[nH]n2)c(O)c1	57*	5	6	-25	74*
Cc1c(Cl)c([N+](=O)[O-])nn1CCCC(=O)Nc1cccc(Cl)c1	75*	2	-1	7	78*
O=C(CC12CC3CC(CC(C3)C1)C2)Nc1c(F)cccc1F	7	1	5	7	·
COc1ccc([C@H]2CC(=O)C=C(c3ccccc3-c3ccccc3)C2)cc1	42*	2	2	-9	58*
O=C(c1cc(-c2ccco2)on1)N1CCCc2ccccc21	63*	-1	3	13	49
CCC(=O)n1nc(NCc2ccccc2OC)nc1NCc1ccccc1OC	41*	2	1	-4	37
O=c1c2ccccc2nc(SCc2nnc(-c3ccccc3)o2)n1-c1ccc(F)cc1F	62*	4	3	-19	69*
O=C(NCc1ccccc1)c1cc(C2COCCN2C(=O)C/C=C/c2ccccc2)on1 (centres undefined)	·	·	·	-10	·
Cc1ccc(NC(=O)Cn2c(O)c(N=NC(N)=O)c3ccccc32)cc1	-11	-2	-2	-10	·
O=C(Nc1ncccc1O)c1ccc(Oc2ccccc2)cc1	2	-2	2	-5	·
CC1CCCCN1C(=O)NC1CC(=O)N(c2ccc3c(c2)OCCO3)C1 (centres undefined)	-4	0	-2	-1	·
COc1ccc(NC(=O)CN(C)C(=O)C(Sc2ccccc2)c2ccccc2)cc1 (centres undefined)	1	3	6	-2	·
Cc1ccc(-c2csc(NC(=O)c3cccc([N+](=O)[O-])c3C(=O)O)n2)cc1	53*	-3	-7	2	69*
O=c1c2cc(Br)ccc2nc(-c2ccc(Cl)cc2)n1O	3	-1	0	6	·
